Bioassay records (PubChem)
An excerpt weighted towards active compounds, which were near 11% of everything screened.
HSD17B inhib = inhibitors of human HSD17B10 dehydrogenase; 7.6% of 75,000 active; AID 893; Q99714; recombinant HSD17B10, NADH fluorescence kinetic; Potency, µM (top dose mostly 57.1 µM), inactives show at the highest dose activity change, negative = inhibition, most hits filed as inhibitors;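 further: the protocol describes HADH2 (HSD17B10) and not the HSD17B4 of the title; nearly all actives have a fitted effect of over 70% in size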
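Enzyme plus compound, 15 min room temperature; substrate mix added (NAD+ 1 mM, beta-hydroxybutyryl-CoA 90 uM final); plates read kinetically for NADH fluorescence. HADH2 was His-tagged, E. coli-derived, 20 nM.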
Luciferase inh = blocks Photinus pyralis firefly luciferase activity; P08659; purified firefly luciferase, luminescence, 8 min; Potency, µM (top dose mostly 57.1 µM), inactives show top-dose activity change, negative = inhibition, most hits filed as inhibitors; 2.2% of 72,000 active; further: nearly all actives have a fitted effect of over 40% in size
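Compounds were tested as concentration series (qHTS) against purified P. pyralis luciferase with luciferin and 10 uM ATP in 50 mM imidazole pH 7.2, 50 mM KCl, 7 mM MgCl2, 0.01% Tween 20, 0.05% BSA. Luminescence was read after 8 min at ambient temperature.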
PK Bst = alters activity of Bacillus stearothermophilus pyruvate kinase; purified pyruvate kinase, luminescence ATP production; ribose 5-phosphate activator present at AC10; Potency, µM; 1.2% of 51,000 active; AID 361; in the data active means potency below about 11 µM; inconclusive means mostly about 12 µM to 25 µM;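 the screen sought inhibitors and activators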;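 further: scaled between full activation by ribose 5 phosphate and full inhibition by luteolin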
ERK AVP inh = vasopressin-driven ERK pathway inhibition; HEK293-V1b, vasopressin-stimulated pERK AlphaScreen; Potency, µM (titrated, usually from 57.5 µM), for the others: top-dose activity, negative = inhibition, actives largely listed as inhibitors; 0.99% of 72,000 active; AID 995; further: nearly all actives have a fitted effect of over 55% in size
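HEK293 cells stably expressing V1b receptor, preincubated 30 min at 37 °C with compound, then stimulated 5 min with 25 nM vasopressin. Phospho-ERK by AlphaScreen SureFire after 5 h RT; normalized to DMSO and vasopressin; AC50 by Hill fit.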
HADH2 inh = inhibitors of human HADH2 dehydrogenase. Q99714. recombinant HADH2, NADH fluorescence, beta-hydroxybutyryl-CoA. Potency, µM (highest dose often 57.1 µM), without a hit: at the top dose activity change, negative = inhibition, most hits filed as inhibitors. 3.4% of 73,000 active; further: nearly all actives have a fitted effect of over 60% in size
Target sequence (Q99714 whole entry, looked up, one chain of several): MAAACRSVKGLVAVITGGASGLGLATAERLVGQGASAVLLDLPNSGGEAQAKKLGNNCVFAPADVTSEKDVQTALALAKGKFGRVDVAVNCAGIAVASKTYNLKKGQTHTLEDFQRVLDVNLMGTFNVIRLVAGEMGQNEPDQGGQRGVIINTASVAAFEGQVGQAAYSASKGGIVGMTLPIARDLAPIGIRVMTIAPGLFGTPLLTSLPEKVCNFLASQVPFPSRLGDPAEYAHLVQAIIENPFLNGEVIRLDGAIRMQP
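Read-out: 360 nm excitation, 450 nm emission, kinetic over 4 min. Conditions: His-tagged human HADH2 20 nM, pH 9.0 Tris with Tween-20, 1 mM NAD+, 90 uM beta-hydroxybutyryl-CoA.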
ALOX15 inhib = blocks human 15-lipoxygenase activity; P16050; purified 15hLO-1, xylenol orange hydroperoxide absorbance; Potency, µM (doses to about 57.1 µM), for the others: at the highest dose activity change, negative = inhibition, hits mostly inhibitors; 1.4% of 74,000 active; further: nearly all actives have a fitted effect of over 55% in size
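Purified human 15hLO-1 (40 nM final) in 25 mM Hepes pH 7.5, 0.01% Triton X-100 was preincubated with compound 15 min at room temperature, then reacted 6 min with 50 uM arachidonic acid; hydroperoxide detected by Fe-XO, 573/405 nm absorbance ratio.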
Numbers without * were called inactive; ! = not confirmed by another sample; [ ] = another dose, or the depositor's remark. Unless noted, the call rests on the fitted dose curve; in most records, active means well fitted curve in the direction sought with a large enough effect; inconclusive means small, poorly fitted or top-dose-only effect, or another doubt; inactive means no such curve, though single readings can be large; an effect the other way counts as inactive or inconclusive. Unless noted, on the % scale 0 is the no-effect control and ±100 the full control effect; potency means the concentration at half of the fitted maximal effect.

Results for Cc1ccc(N[C@H](c2ccccc2)c2ccc3cccnc3c2O)cc1 ?
HSD17B inhib: -5%[11.4 µM]; Luciferase inh: 0%[11.4 µM]; ERK AVP inh: -8%[11.5 µM]; HADH2 inh: 8%[11.4 µM]; ALOX15 inhib: 38%[11.4 µM]

What do the screens show for `O=C1OCc2cccc3cccc1c23`?
HSD17B inhib: 25µM*; Luciferase inh: 0%; PK Bst: >57; ERK AVP inh: 10%; HADH2 inh: 25µM*; ALOX15 inhib: 7%

How did O=C(c1ccccc1-c1ccccc1)N1CCCC1 do in these assays?
HSD17B inhib: 17%; Luciferase inh: 1%; PK Bst: >57; ERK AVP inh: -1%; HADH2 inh: 8%; ALOX15 inhib: 8%

How did Cn1c(C(=O)N2CCCC(C(=O)NCCCSC3CCCCC3)C2)cc2sccc21 (configuration not stated) do in these assays?
HSD17B inhib: 4%; Luciferase inh: 0%; PK Bst: >57; ERK AVP inh: 16µM*; HADH2 inh: 1%; ALOX15 inhib: inconclusive

What do the screens show for `COC(=O)c1[nH]c2ccc(C)cc2c1NC(=O)CN1CCc2cc(OC)c(OC)cc2C1`?
HSD17B inhib: 25µM*; Luciferase inh: -2%; PK Bst: >57; ERK AVP inh: -23%; HADH2 inh: -9%; ALOX15 inhib: -2%

Results for O=c1[nH]ncc2ccccc12 ?
HSD17B inhib: 32µM*; ERK AVP inh: -3%; HADH2 inh: -2%; ALOX15 inhib: -4%

Results for O=C(Nc1ccc(-c2nc3ccccc3[nH]2)cc1)C1CCCO1 (configuration not stated) ?
HSD17B inhib: 13%; Luciferase inh: 2.5µM*; PK Bst: 3.2*; ERK AVP inh: inconclusive; HADH2 inh: -22%; ALOX15 inhib: 8%

What do the screens show for `c1csc(-c2ccc3ccccc3n2)c1`?
HSD17B inhib: inconclusive; Luciferase inh: inconclusive; PK Bst: inactive; ERK AVP inh: 24%; HADH2 inh: -4%; ALOX15 inhib: 4%

What do the screens show for `N#Cc1nc(-c2cccs2)oc1NCc1ccccc1`?
Luciferase inh: -1%[25.5 µM]; PK Bst: >26

What do the screens show for `CC=C(Cl)Cl`?
HSD17B inhib: -1%; ERK AVP inh: 6%; HADH2 inh: -1%; ALOX15 inhib: -2%

How did COc1ccc(CCNC(=O)COC(=O)c2ccco2)cc1OC do in these assays?
HSD17B inhib: -3%; Luciferase inh: -4%; PK Bst: >57; ERK AVP inh: -3%; HADH2 inh: -6%; ALOX15 inhib: 11%

What do the screens show for `CCCCOc1ccc(C(=O)O)cc1`?
HSD17B inhib: 9%; Luciferase inh: 2%; PK Bst: >57; ERK AVP inh: 12%; HADH2 inh: 1%; ALOX15 inhib: 6%

Results for Cc1cc(C(=O)CSc2nncs2)c(C)n1-c1ccc2c(c1)OCO2 ?
HSD17B inhib: inconclusive; Luciferase inh: -12%; PK Bst: >57; ERK AVP inh: 32µM*; HADH2 inh: 4%; ALOX15 inhib: -24%

What do the screens show for `C=CCNc1ncnc2c1cnn2-c1ccc(Cl)cc1`?
HSD17B inhib: 25µM*; Luciferase inh: 2.5µM*; HADH2 inh: -12%; ALOX15 inhib: inconclusive

How did Nc1ncnc2c1cnn2-c1ccccc1 do in these assays?
HSD17B inhib: 25µM*; Luciferase inh: -5%; ERK AVP inh: -16%; HADH2 inh: -18%; ALOX15 inhib: -1%

What do the screens show for `O=C(O)c1cc(=O)c2ccccc2[nH]1`?
HSD17B inhib: 32µM*; Luciferase inh: 1%; ERK AVP inh: inconclusive; HADH2 inh: inconclusive; ALOX15 inhib: -3%

What do the screens show for `C=CCOC(=O)C(C(C)=O)C(NC(=O)OC)c1cccc(C)c1` (configuration not stated)?
HSD17B inhib: 7%[11.4 µM]; ERK AVP inh: 2%[11.5 µM]; HADH2 inh: -7%[11.4 µM]; ALOX15 inhib: 3%[11.4 µM]

What do the screens show for `O=C(N/N=C1/C[C@@H](O)[C@@H](O)[C@@H]2[C@@H]3C(=O)N(c4cccc(Oc5ccccc5)c4)C(=O)[C@H]3CC[C@@H]12)OCc1ccccc1`?
HSD17B inhib: 4%[11.4 µM]; Luciferase inh: 1%[11.4 µM]; ERK AVP inh: 27%[11.5 µM]; HADH2 inh: 3%[11.4 µM]; ALOX15 inhib: -2%[11.4 µM]

What do the screens show for `COC(=O)c1ccc(OCC(=O)Nc2nn(-c3ccccc3)nc2C(N)=O)cc1`?
HSD17B inhib: 3.2µM*; Luciferase inh: -20%; PK Bst: >57; ERK AVP inh: -11%; HADH2 inh: inconclusive; ALOX15 inhib: 7%

What do the screens show for `COC(=O)c1c(NC(=O)CCc2ccc(C)o2)sc(C)c1C`?
HSD17B inhib: 32µM*; Luciferase inh: -2%; PK Bst: >57; ERK AVP inh: 18%; HADH2 inh: inconclusive; ALOX15 inhib: -14%

How did CCN1CCN(C(=O)Nc2cccc3ccccc23)CC1 do in these assays?
HSD17B inhib: 32µM*; Luciferase inh: -1%; ERK AVP inh: -12%; HADH2 inh: inconclusive; ALOX15 inhib: 0%

How did CCOC(=O)c1cccc(NC(=O)CSc2nnc(CNc3ccc(C)cc3)n2CC)c1 do in these assays?
HSD17B inhib: -16%; Luciferase inh: -17%; PK Bst: >57; ERK AVP inh: -2%; HADH2 inh: 14%; ALOX15 inhib: 13µM*

What do the screens show for `N#Cc1ccc(CN2CC3(CCN(C(=O)c4ccncc4)CC3)C2)cc1`?
HSD17B inhib: 8%; Luciferase inh: 2%[11.4 µM]; ERK AVP inh: -3%; HADH2 inh: 2%; ALOX15 inhib: 8%

How did CCNc1ncc2nc(-c3cccs3)c(=O)n(C[C@H]3CCCO3)c2n1 do in these assays?
HSD17B inhib: 16µM*; Luciferase inh: 0%[11.4 µM]; ERK AVP inh: -11%; HADH2 inh: 38%; ALOX15 inhib: -27%

Results for CCOc1ccccc1Nc1ccc(N)cc1S(=O)(=O)O ?
HSD17B inhib: -13%[11.4 µM]; Luciferase inh: 1%[11.4 µM]; ERK AVP inh: -2%[11.5 µM]; HADH2 inh: inconclusive; ALOX15 inhib: -4%[11.4 µM]
